Most compounds without a hit are left out; they make up all but 3.1% or so of the library.
PAFAH1B3 FP inh: PAFAH1B3 (human) inhibition. inhibition, % at 3.39 µM. AID 492972. actives 0.28% (n = 340,000). recombinant PAFAH1B3, FP-rhodamine probe, fluorescence polarization;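 active = inhibition above the screen-wide average of all tested compounds plus 3 SD, cut at about 25% in these data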;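 also: 0% = enzyme with DMSO only and 100% = wells lacking PAFAH1B3 protein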
Target sequence (Q15102 whole entry, looked up): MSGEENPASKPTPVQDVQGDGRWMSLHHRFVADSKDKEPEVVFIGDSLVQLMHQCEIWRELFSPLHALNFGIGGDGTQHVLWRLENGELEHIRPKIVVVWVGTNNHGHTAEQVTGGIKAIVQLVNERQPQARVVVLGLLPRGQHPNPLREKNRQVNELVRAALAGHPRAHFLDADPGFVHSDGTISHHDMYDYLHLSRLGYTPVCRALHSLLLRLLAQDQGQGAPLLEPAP
PAFAH1B2 inh: blocks human PAF acetylhydrolase 1b catalytic subunit 2; inhibition, % at 3.39 µM; P68402; actives 1.2% (n = 340,000); recombinant PAFAH1B2, FP-rhodamine activity probe, fluorescence polarization; AID 492953;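 active = inhibition above the mean of all tested compounds plus 3 SD, cut at about 24% in these data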;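 also: 0% = enzyme with DMSO and 100% = wells lacking PAFAH1B2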
PAFAH2 FP inh: inhibitors of human PAFAH2. recombinant PAFAH2, FP-rhodamine activity probe, fluorescence polarization. inhibition, % at 3.39 µM. actives 0.99% (n = 340,000). AID 492956;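 active = inhibition above the mean over all tested compounds plus 3 SD, cut at about 30% in these data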;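 also: inhibitors block probe labeling of enzyme so polarization drops; 0% = enzyme with DMSO and 100% = wells lacking PAFAH2 protein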
pPAFAH FP inh: inhibitors of human plasma PAF acetylhydrolase (pPAFAH) | Q13093 | inhibition, % at 3.39 µM | actives 1.5% (n = 330,000) | recombinant pPAFAH, FP-rhodamine probe fluorescence polarization;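 active = inhibition above the mean inhibition across the screen plus 3 SD, cut at about 25% in these data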;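 also: inhibitors block binding of the rhodamine activity-based probe so polarization drops; 0% = enzyme with DMSO and 100% = wells lacking pPAFAH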
Target sequence (Q13093 whole entry, looked up): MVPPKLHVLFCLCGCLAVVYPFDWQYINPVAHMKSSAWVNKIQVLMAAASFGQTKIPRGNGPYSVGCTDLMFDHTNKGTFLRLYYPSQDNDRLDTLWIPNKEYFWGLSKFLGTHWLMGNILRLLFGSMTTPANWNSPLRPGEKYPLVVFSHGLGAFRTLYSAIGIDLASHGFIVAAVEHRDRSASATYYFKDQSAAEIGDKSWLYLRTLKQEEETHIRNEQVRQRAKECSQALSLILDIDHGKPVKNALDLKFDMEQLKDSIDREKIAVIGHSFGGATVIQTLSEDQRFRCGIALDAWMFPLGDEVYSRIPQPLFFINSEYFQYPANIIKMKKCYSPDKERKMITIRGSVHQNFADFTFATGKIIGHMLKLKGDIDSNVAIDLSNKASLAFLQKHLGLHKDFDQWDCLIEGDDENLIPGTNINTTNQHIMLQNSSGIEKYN
Rin1 Abl inh: human Rin1-Abl interaction inhibition | P00519+Q13671 | actives 0.4% (n = 360,000) | inhibition, % at 7.35 µM | TR-FRET Rin1/Abl binding, biochemical; in the data active = inhibition above about 5%, passing the limit was not always enough
E coli Lon inh: inhibitors of E. coli Lon protease; P0A9M0; purified E. coli Lon protease, fluorescence polarization; inhibition, % at 7.94 µM; actives 0.42% (n = 360,000); AID 602123; in the data active = inhibition above about 13%, passing the limit was not always enough;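 also: 0% = enzyme with probe and DMSO and 100% = no enzyme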
eLon confirm: E. coli Lon inhibition confirmation; purified E. coli Lon, fluorescence polarization; actives 31% (n = 1,400); shares compounds with E coli Lon inh; inhibition, % at 7.94 µM; in the data active = inhibition above about 16%;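 also: 0% = enzyme with probe and DMSO and 100% = no enzyme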
An asterisk follows results filed as active.

What do the screens show for `Oc1cccc(/C=N/c2c(-c3ccco3)nc3ccccn23)c1`?
PAFAH1B3 FP inh: 0.6; PAFAH1B2 inh: 9.0; PAFAH2 FP inh: 11.2; pPAFAH FP inh: 20.9; Rin1 Abl inh: 1.0; E coli Lon inh: 22.4*; eLon confirm: 18.6*

Results for COc1ccc(-c2[nH]ncc2CN2CCCC(C(=O)c3ccc(OC)cc3OC)C2)cc1 (configuration not stated) ?
PAFAH1B3 FP inh: 1.9; PAFAH1B2 inh: 2.6; PAFAH2 FP inh: -0.6; pPAFAH FP inh: 5.2; Rin1 Abl inh: -0.8; E coli Lon inh: 3.9

What do the screens show for `CN(C)C(=O)c1cc2c(c(-c3cccc(C4=CCCCC4)c3)n1)[C@@H](CCO)N(S(=O)C(C)(C)C)C2` (some centres not stated)?
Rin1 Abl inh: 1.3; E coli Lon inh: -1.8

Results for COc1ccc(C(=O)Nc2ccc(S(=O)(=O)Nc3ncccn3)cc2)cc1OC ?
PAFAH1B3 FP inh: 14.3; PAFAH1B2 inh: 7.6; PAFAH2 FP inh: 4.9; pPAFAH FP inh: 2.2; Rin1 Abl inh: -2.0; E coli Lon inh: 21.3*; eLon confirm: 8.6

What do the screens show for `O=C(c1nc2ccccn2c1CN1CCCC(O)C1)N1CCN(C2CCCCC2)CC1` (configuration not stated)?
PAFAH1B3 FP inh: -5.4; PAFAH1B2 inh: 1.4; PAFAH2 FP inh: 3.5; pPAFAH FP inh: 4.1; Rin1 Abl inh: -1.2; E coli Lon inh: 19.1*; eLon confirm: 4.2

Results for O=C(O)c1ccccc1C1=Nc2ccc(O)cc2Oc2cc(O)ccc21 ?
PAFAH1B3 FP inh: 7.7; PAFAH1B2 inh: 9.0; PAFAH2 FP inh: -73.2; pPAFAH FP inh: 27.8*; Rin1 Abl inh: 0.7; E coli Lon inh: 78.1*; eLon confirm: 97.1*

How did Nc1ccn([C@@H]2O[C@H](CNCc3cc(Br)ccc3OCc3ccccc3)[C@@H](O)[C@H]2O)c(=O)n1 do in these assays?
Rin1 Abl inh: -5.1; E coli Lon inh: -4.9

What do the screens show for `CNC(=O)CSc1nc2cccnc2n1-c1ccc(F)cc1`?
PAFAH1B3 FP inh: -2.5; PAFAH1B2 inh: -4.2; PAFAH2 FP inh: -7.0; Rin1 Abl inh: 0.2; E coli Lon inh: 28.3*; eLon confirm: -11.3

What do the screens show for `O=C(NCCCN1CCCC1)Nc1ccccc1[N+](=O)[O-]`?
PAFAH1B3 FP inh: 1.9; PAFAH1B2 inh: -0.7; PAFAH2 FP inh: 7.2; pPAFAH FP inh: 0.3; Rin1 Abl inh: 1.9; E coli Lon inh: 16.4*; eLon confirm: 9.1

Results for Cn1c(O)c(N=NC(=O)CNC(=O)c2cccnc2)c2ccccc21 ?
PAFAH1B3 FP inh: 8.2; PAFAH1B2 inh: 1.2; PAFAH2 FP inh: 10.0; pPAFAH FP inh: 5.7; Rin1 Abl inh: -7.1; E coli Lon inh: 18.6*; eLon confirm: 2.9

What do the screens show for `COC(=O)c1ccc2c(c1)SC1=C(CCCC1=O)N2`?
PAFAH1B3 FP inh: 16.6; PAFAH1B2 inh: 20.8; PAFAH2 FP inh: 26.1; pPAFAH FP inh: 18.0; Rin1 Abl inh: -12.1; E coli Lon inh: 34.9*; eLon confirm: 100.3*

Results for COC(=O)[C@]1(C)CCC[C@@]2(C)C3CC[C@@]4(C)C[C@]3(CCC21)CC4=NO (some centres not stated) ?
PAFAH1B3 FP inh: 9.7; PAFAH1B2 inh: 5.5; PAFAH2 FP inh: 3.1; pPAFAH FP inh: 0.3; Rin1 Abl inh: 1.8; E coli Lon inh: 1.8

What do the screens show for `COc1ccc(Cc2nc3ccc(C(=O)NCc4cccc(C)n4)cc3o2)cc1OC`?
Rin1 Abl inh: -1.9; E coli Lon inh: -3.4

Results for CCCCn1nc(C(=O)Nc2cc(C(F)(F)F)ccc2N2CCOCC2)ccc1=O ?
PAFAH1B3 FP inh: -0.7; PAFAH1B2 inh: 1.7; PAFAH2 FP inh: 2.0; pPAFAH FP inh: 8.5; Rin1 Abl inh: 1.1; E coli Lon inh: -2.5

Results for CCN1CCN(c2ccc(NC(=O)c3cc(OC)c(OC)c(OC)c3)cc2)CC1 ?
PAFAH1B3 FP inh: 8.2; PAFAH1B2 inh: 1.6; PAFAH2 FP inh: -3.5; pPAFAH FP inh: 3.5; Rin1 Abl inh: -1.6; E coli Lon inh: 5.1

Results for O=C1CCCC/C1=C\Nc1ccc(O)cc1 ?
PAFAH1B3 FP inh: 4.7; PAFAH1B2 inh: 0.3; PAFAH2 FP inh: 4.1; pPAFAH FP inh: 26.1*; Rin1 Abl inh: -1.0; E coli Lon inh: 19.5*; eLon confirm: 4.7

What do the screens show for `O=C(Cc1ccc(Br)cc1)N1CCN(c2ccccc2O)CC1`?
PAFAH1B3 FP inh: 4.1; PAFAH1B2 inh: 0.4; PAFAH2 FP inh: -0.4; pPAFAH FP inh: 4.4; Rin1 Abl inh: -0.9; E coli Lon inh: 24.4*; eLon confirm: 2.9

How did COc1cccc(/C(C)=N/Nc2ccc(S(=O)(=O)N3CCCCC3)cn2)c1 do in these assays?
PAFAH1B3 FP inh: 0.7; PAFAH1B2 inh: 13.9; PAFAH2 FP inh: 7.2; pPAFAH FP inh: 2.4; Rin1 Abl inh: 0.7; E coli Lon inh: 21.8*; eLon confirm: 3.6

How did CCOc1ccc(-c2c(C(=O)N/N=C/C3CCCCC3)nnn2-c2nonc2N)cc1 do in these assays?
PAFAH1B3 FP inh: 3.2; PAFAH1B2 inh: 3.4; PAFAH2 FP inh: 2.1; pPAFAH FP inh: -13.8; Rin1 Abl inh: 1.6; E coli Lon inh: -2.2

Results for O=C(COC(=O)c1ccccc1C(=O)OCC(=O)NCCc1c[nH]c2ccccc12)NCCc1c[nH]c2ccccc12 ?
PAFAH1B3 FP inh: 5.2; PAFAH1B2 inh: 5.3; PAFAH2 FP inh: 0.3; pPAFAH FP inh: 20.1; Rin1 Abl inh: 2.7; E coli Lon inh: 31.6*; eLon confirm: -5.2

What do the screens show for `O=C(O)CN1C(=O)NC2NC(=O)NC21` (configuration not stated)?
PAFAH1B3 FP inh: 3.9; PAFAH1B2 inh: 2.4; PAFAH2 FP inh: -1.8; pPAFAH FP inh: -5.0; Rin1 Abl inh: 1.0; E coli Lon inh: -3.6

Results for CCOC(=O)N(CC)OC(=O)Nc1ccc(Cl)cc1 ?
PAFAH1B3 FP inh: 3.4; PAFAH1B2 inh: 2.3; PAFAH2 FP inh: -6.9; pPAFAH FP inh: 1.0; Rin1 Abl inh: -4.4; E coli Lon inh: 4.3

Results for O=C(COc1ccc(F)cc1Cl)Nc1ccc(N2CCOCC2)cc1N1CCOCC1 ?
PAFAH1B3 FP inh: -6.3; PAFAH1B2 inh: 0.6; PAFAH2 FP inh: 20.5; pPAFAH FP inh: 2.6; Rin1 Abl inh: -0.5; E coli Lon inh: 15.8*; eLon confirm: 0.4

Results for Nc1nonc1-n1nnc(C(=O)N/N=C/c2ccoc2)c1CSc1ccc(Cl)cc1 ?
PAFAH1B3 FP inh: 5.1; PAFAH1B2 inh: 5.9; PAFAH2 FP inh: 8.1; pPAFAH FP inh: 15.1; Rin1 Abl inh: 0.1; E coli Lon inh: -2.1

How did COc1ccccc1NC1=NCC(=O)N1Cc1ccccc1 do in these assays?
PAFAH1B3 FP inh: 0.5; PAFAH1B2 inh: 0.6; PAFAH2 FP inh: -8.1; pPAFAH FP inh: -0.8; Rin1 Abl inh: 5.5; E coli Lon inh: 1.2

Compound activity: PubChem BioAssay, The Scripps Research Institute Molecular Screening Center
